Test results from PubChem BioAssay (EPA / NIEHS).
Several values for one entry are separate records, joined by “and”; a condition that tells them apart may be missing. Identical values can stand only once. Inconclusive results are not listed. The source holds several records for some structures; these can differ, active in one and inactive in another. Activity calls are given as the source filed them. Rule for the calls: active = hit-call score of the fitted dose curve at least 0.9, where 1 is the maximum; inconclusive = response in the unintended direction; inactive = score below 0.9.

assay: TOX21_p53_BLA_p3_viability: Viability Assessment in the Tox21 HCT-116 p53 Agonism Beta-lactamase Assay, Phase 3 (AID 2283593);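 note: cells exposed to compound for 16 h before reading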
Excerpt: TOX21_p53_BLA_p3 is a cell-based, single-readout assay that uses HCT116, a human intestinal cell line, […] in a 1536-well plate.TOX21_p53_BLA_p3_viability is an assay readout measuring cellular ATP content and detected with CellTiter-Glo Luciferase-coupled ATP quantitation.TOX21_p53_BLA_p3_viability used a type of viability reporter where loss-of-signal activity can be used to understand changes in the cell viability. Furthermore, this assay endpoint can be referred to as a secondary readout, because this assay has produced multiple assay endpoints where this one serves a viability function. To generalize the intended target to other relatable targets, this assay endpoint is annotated to the cell cycle intended target family, where the subfamily is cytotoxicity.
Thawing Method: Place 14 mL of pre-warmed thaw medium into a 15 mL of conical tub. Remove the vial of cells to be thawed from liquid nitrogen and thaw rapidly by placing at 37C in a water bath with gentle agitation for 1-2 minutes. Decontaminate the vial by wiping with 70% ethanol before opening in a biological safety cabinet. Transfer the vial contents drop-wise into 14 mL of thaw medium in a sterile 15-mL conical tub. Centrifuge cells at 900 rpm for 4 minutes and resuspend in thaw medium. Transfer contents to the T75 tissue culture flask containing Thaw Medium and place flask in a humidified 37C/5% CO2 incubator. Switch to growth medium at first passage.Propagation Method: Aspirate medium, rinse once in DPBS, add 0.25% Trypsin/EDTA and swirl to coat the cell evenly. Add an equal volume of Growth Medium to inactivate Trypsin after 2-3 minutes incubation at 37C. Centrifuge cells at 900 rpm for 4 minutes and resuspend in growth medium. Cell should be passage or fed at least twice a week.Assay Protocol: Harvest cells from culture in growth medium and resuspend in assay medium. 2.2 Dispense 4000 cells/5 uL/well into 1536-well black/clear bottom plates using a Multidrop dispenser. After the cells were incubated at 37C for 5 hours, 23 nL of compounds dissolved in DMSO were transferred to the assay plate by a PinTool resulting in a 217-fold dilution. Incubate the plates for 16 hours at 37C, 5% CO2. Add 1 uL of 6X LiveBLAzer FRET B/G (CCF4-AM) Substrate Mixture to each well using a BioRAPTR dispenser and incubate the plates at room temperature for 2 hours. Measure fluorescence intensity at 460 and 530 nm emission and 405 nm excitation by an Envision detector. Data is expressed as the ratio of 460nm/530nm emissions. Add 4 uL of Cell-titer Glo to each well using BioRAPTR and incubate the plates at room temperature for […]. For cell viability readout that measures cytotoxicity, 4 ul/well of CellTiter-Glo reagent was added into the assay plates using a Flying Reagent Dispenser. After 30 min incubation at room temperature, the luminescence intensity in the plates was measured using a ViewLux plate reader.

SMILES | outcome | AC50
COc1ccccc1[N+](=O)[O-] | inactive | 
O=c1[nH]c(=O)c2cn[nH]c2[nH]1 | inactive | 
CCOC(=O)COC(=O)c1cc(Oc2ccc(C(F)(F)F)cc2Cl)ccc1[N+](=O)[O-] | inactive | 
CN1C(=O)c2ccccc2C1=O | inactive | 
CC(C)CCOC(=O)c1ccccc1 | inactive | 
O=C(Nc1ccc2c(c1)Cc1ccccc1-2)C(F)(F)F | inactive | 
O=[N+]([O-])c1ccc(O)cc1C(F)(F)F | inactive | 
O=C(O)CCCCCCCCC(=O)O | inactive | 
CCCCCCCCC=CCCCCCCCC1=NCCN1CCO |  | 77.4 µM (active)
N[C@@H](Cc1cc(I)c(Oc2cc(I)c(O)c(I)c2)c(I)c1)C(=O)O | inactive | 
CCCOCCO | inactive | 
[O-]n1ccccc1=S.[O-]n1ccccc1=S.[Zn+2] |  | 20.3 µM (active) [middle of 4 runs]
O=C(O)c1ccc(O)cc1 | inactive | 
CCCC(=O)OC(C)(C)Cc1ccccc1 | inactive | 
COCCOC(=O)c1ccccc1C(=O)OCCOC | inactive | 
C=C(CC(=O)O)C(=O)O | inactive | 
Oc1c(Cl)cc(Cl)c(Cl)c1Cc1c(O)c(Cl)cc(Cl)c1Cl | inactive | 39.9 µM (active) and 568 nM (active)
Cc1cc(=O)oc2cc(N(C)C)ccc12 | inactive | 
CS(=O)(=O)OCCCCOS(C)(=O)=O | inactive | 2.31e-05 µM (active)

SMILES | outcome | AC50
Cc1ccc(S(N)(=O)=O)cc1 | inactive | 
C=CC(=O)OCCCC | inactive | 
CCC(C)=O | inactive | 
O=[N+]([O-])c1cccc(Cl)c1 | inactive | 
Cc1ccc(S(=O)(=O)Oc2ccc(N=Nc3ccc(-c4ccc(N=Nc5c(O)ccc6cc(S(=O)(=O)O)cc(S(=O)(=O)O)c56)c(C)c4)cc3C)cc2)cc1 | inactive | 
O=C(CC(=O)c1ccccc1)c1ccccc1 | inactive | 
CC(C)CCCCCCc1ccc(OCCOCCO)cc1 | inactive | 
CC(=O)C1(C)CC2=C(CCCC2(C)C)CC1C (stereo not given) | inactive | 
COc1ccccc1N=Nc1c(S(=O)(=O)O)cc2cc(S(=O)(=O)O)cc(NC(C)=O)c2c1O | inactive | 
COc1ccc(N=Nc2cc(C)c(N=Nc3ccc(S(=O)(=O)O)cc3)cc2OC)cc1 | inactive | 
C=C1CC[C@H](O)C/C1=C/C=C1\CCC[C@]2(C)[C@@H]([C@H](C)/C=C/[C@H](C)C(C)C)CC[C@@H]12 |  | 61.1 µM (active) and 45.8 µM (active) and 42.2 µM (active)
Cc1c(Cl)cccc1[N+](=O)[O-] | inactive | 
CC(=O)CC(=O)Nc1ccc(C)cc1C | inactive | 
C/C=C(\C)C(=O)OCCc1ccccc1 | inactive | 
CCO/C=C1\N=C(c2ccccc2)OC1=O | inactive | 
C1CCOC1 | inactive | 
COc1ccc(CCN2CCC(Nc3nc4ccccc4n3Cc3ccc(F)cc3)CC2)cc1 | inactive | 15.2 µM (active)
CCCCC1(COC(=O)CCC(=O)O)C(=O)N(c2ccccc2)N(c2ccccc2)C1=O | inactive | 
